Assay results published in PubChem BioAssay AID583 (Sanford-Burnham Center for Chemical Genomics, 2007).
Values joined by “and” are separate entries in the source; they are usually repeats but may differ in a detail not shown here. Equal values may be shown once. The whole screen tested about 140,000 compounds, of which about 80 (0.06%) were called active. Rule as the data show it: active = displacement above about 50%; inactive = the rest. Only a selection was taken, and actives are over-represented in it overall. A structure can be active in one record and inactive in another.

biological target: Heat shock 70 kDa protein 1A (Homo sapiens) (UniProt P0DMV8); assay: small molecules displacing fluorescent ligand from Hsp70 – biochemical, fluorescence polarization, primary screen (AID 583); settings: Hsp70 fluorescence polarization probe displacement, mP; at 20 µM; stronger effect = higher value;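 also: plate controls were vehicle for no effect and reference ligand for full effect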
Sequence (P0DMV8 whole entry, looked up): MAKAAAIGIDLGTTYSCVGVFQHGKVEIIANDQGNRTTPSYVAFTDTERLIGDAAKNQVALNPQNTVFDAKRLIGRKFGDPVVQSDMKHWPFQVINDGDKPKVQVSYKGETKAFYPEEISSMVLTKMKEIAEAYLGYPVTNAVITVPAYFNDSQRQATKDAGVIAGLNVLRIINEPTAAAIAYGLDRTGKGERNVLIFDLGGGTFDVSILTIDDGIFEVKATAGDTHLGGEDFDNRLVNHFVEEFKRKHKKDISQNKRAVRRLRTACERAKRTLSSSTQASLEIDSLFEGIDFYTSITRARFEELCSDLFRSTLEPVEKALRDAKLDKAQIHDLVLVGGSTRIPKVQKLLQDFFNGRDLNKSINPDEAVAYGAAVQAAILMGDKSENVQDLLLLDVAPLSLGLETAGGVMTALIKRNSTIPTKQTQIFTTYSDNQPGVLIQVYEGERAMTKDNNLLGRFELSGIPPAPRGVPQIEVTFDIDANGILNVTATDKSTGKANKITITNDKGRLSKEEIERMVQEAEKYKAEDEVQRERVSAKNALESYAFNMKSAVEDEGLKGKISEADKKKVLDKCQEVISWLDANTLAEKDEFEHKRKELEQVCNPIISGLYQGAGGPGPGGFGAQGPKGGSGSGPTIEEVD

| Structure (SMILES) | displacement |
| --- | --- |
| O=[N+]([O-])c1cc(-c2nnc(-c3ccc(Br)o3)o2)cc([N+](=O)[O-])c1 | 0.4% (inactive) |
| O=C(Cn1ncc2c1-c1ccccc1OC2)Nc1nc2ccccc2s1 | 0% (inactive) |
| COC(=O)COc1ccc(/C=C2\C(=O)NC(=S)N(c3ccc(F)cc3)C2=O)cc1OC | 2.8% (inactive) |
| CC1=C(C(=O)Nc2ccccc2C)C(c2ccc(C)o2)N2C(=O)CSC2=N1 (stereo unspecified) | 1.1% (inactive) |
| CCc1ccccc1NC(=O)CN(c1ccc(OC)c(Cl)c1)S(C)(=O)=O | -3.3% (inactive) |
| O=C(O)CCCCCN1C(=O)/C(=C/c2cccc(F)c2)SC1=S | -1.8% (inactive) |
| CCOc1cc(CNn2cnnc2)cc(Br)c1OCC(=O)NC1CCCCC1 | 5.5% (inactive) |
| CCCCOc1ccc(N2C(=O)C3CC(C)=C(C)CC3C2=O)cc1 (stereo unspecified) | 0.2% (inactive) |
| O=C(c1coc(=O)c(Br)c1)N1CCCc2ccccc21 | 6.5% (inactive) |
| O=C(O)COc1ccc(N2C(=O)C=CC2=O)cc1 | 0.9% (inactive) |
| Cc1csc(NC(=O)c2ccc([N+](=O)[O-])cc2Cl)n1 | 5.8% (inactive) |
| Cc1ccc(NC(=O)c2ccccc2O)cc1 | 2.2% (inactive) |
| Cc1ccc([N+](=O)[O-])cc1-c1ccc(/C=C(\C#N)C(=O)NCc2ccco2)o1 | 75.7% (active) |
| Cn1cccc1/C=C1/C(=O)NC(=S)N(c2cccc(Cl)c2)C1=O | 37.8% (inactive) |
| O=C1NN(c2cccc(Cl)c2)C(=O)/C1=C\c1ccc(-c2cccc(C(=O)O)c2)o1 | 55.5% (active) |
| O=C(N/N=C/c1ccccc1OCc1ccccc1)c1ccccc1O | 6% (inactive) |
| O=C(c1ccc(N2CCN(C(=O)c3ccccc3Br)CC2)cc1)c1cccc(F)c1 | 83.6% (active) |
| CCOC(=O)c1c(C)nc(-c2ccccc2)nc1NC(=O)c1ccccc1 | -1.8% (inactive) |
| COc1ccccc1N1C(=O)C(=Cc2cccn2C)C(=O)NC1=S | 69.9% (active) |
| O=C(N/N=C/c1cccc([N+](=O)[O-])c1)c1cc(-c2ccc(Cl)cc2)n[nH]1 | 4.6% (inactive) |
| O=C(N=Nc1c(O)n(Cc2ccccc2)c2ccccc12)c1ccccc1O | 2.1% (inactive) |
| COc1cccc(-c2nc3ccccc3c(=O)o2)c1 | -0.1% (inactive) |
| Cc1ccc(C)n1-c1cc(C(=O)O)ccc1Cl | 89.5% (active) |

| Structure (SMILES) | displacement |
| --- | --- |
| Nc1ccc(S(=O)(=O)O)c2cccc(S(=O)(=O)O)c12 | 6.4% (inactive) |
| Cc1ccc(NC2=C(Cl)C(=O)N(c3ccccc3Cl)C2=O)cc1C | 0.5% (inactive) |
| O=C(COc1ccc([N+](=O)[O-])cc1)Nc1cccc(Cl)c1Cl | 2.1% (inactive) |
| O=C1/C(=C\c2ccc(-c3ccc([N+](=O)[O-])cc3)o2)SC(=S)N1c1ccc(O)cc1 | 1.6% (inactive) |
| Cc1ccc(-n2[nH]c(C)c(C=Nc3ccc(C)cn3)c2=O)cc1 | 2% (inactive) |
| COC(=S)N/C(=N/S(=O)(=O)c1ccc(Cl)cc1)c1ccccc1 | 0.8% (inactive) |
| CC(=O)C1=C(C)NC(SCC(N)=O)=C(C#N)C1c1cccnc1 (stereo unspecified) | -1.1% (inactive) |
| Cc1ccc(C)n1-c1ccc(CC(=O)O)cc1 | 23.3% (inactive) |
| Cc1ccc(-c2cc(C(=O)N/N=C/c3ccc([N+](=O)[O-])cc3)[nH]n2)cc1 | 1.8% (inactive) |
| O=C1NC(=O)N(c2ccccc2F)C(=O)/C1=C/c1ccc(I)o1 | 20.6% (inactive) |
| COCC(=O)Nc1nc(-c2ccccc2)c(C)s1 | -1.9% (inactive) |
| Cc1ccc(C)n1-c1ccc(C(=O)O)cc1 | 16% (inactive) |
| O=[N+]([O-])c1cc(NS(=O)(=O)Cc2ccccc2)ccc1F | 3.6% (inactive) |
| O=C1c2cccc3cccc(c23)C(=O)N1c1ccc2c(c1)OCO2 | -2.6% (inactive) |
| Cc1ccc(N=C2NC(=O)/C(=C/c3ccc(O)c([N+](=O)[O-])c3)S2)cc1Cl | 66.9% (active) |
| Cc1ccc(-c2ccccc2)n1-c1ccccc1C(=O)O | 5.6% (inactive) |
| Cc1c(C#N)c2nc3ccccc3n2c(=O)/c1=C\c1c(O)n(-c2ccc(Br)cc2)[nH]c1=O | 24.7% (inactive) |
| COc1ccc(OC)c(C=NN2CCN(Cc3ccccc3Cl)CC2)c1 | -1.8% (inactive) |
| COCCOC(=O)c1ccc(NC(=O)COc2cc(C)c(Cl)c(C)c2)cc1 | 0.2% (inactive) |
| O=C1NC(=O)N(c2ccccc2F)C(=O)/C1=C/c1ccc(OCc2cccc(C(=O)O)c2)cc1 | 0.2% (inactive) |
| Cc1ccc(C)c(S(=O)(=O)Nc2ccc3sc(C)nc3c2)c1 | -3.2% (inactive) |
| CCOc1cc(/C=C2/SC(=S)NC2=O)cc(Cl)c1OCc1ccc(Cl)cc1Cl | 4.9% (inactive) |
| Cc1ccc(N2C(=O)C3CC=C(c4ccccc4)CC3C2=O)cc1 (stereo unspecified) | -0.4% (inactive) |

| Structure (SMILES) | displacement |
| --- | --- |
| C=CCN1C(=O)/C(=C\c2ccc([N+](=O)[O-])o2)C(=O)NC1=S | 95.9% (active) |
| CCn1cc(Br)c(C(=O)Nc2ccc(OC)cc2)n1 | 8.2% (inactive) |
| Cc1c(C(=O)Nc2ccc(-c3nc4cc(Cl)ccc4o3)cc2)cccc1[N+](=O)[O-] | -7% (inactive) |
| Cc1ccc(-c2ccccc2)n1-c1ccc(C(=O)O)cc1 | -1.6% (inactive) |
| CC(C)(C)c1ccc(OCC(=O)O)cc1 | 4.2% (inactive) |
| CC(C)c1ccc(-c2nc(N)c3c(=O)oc4ccccc4c3n2)cc1 | 0.4% (inactive) |
| O=C(COc1ccc(Cl)cc1Cl)NNC(=O)CN1C(=O)/C(=C/c2ccc(Cl)cc2Cl)SC1=S | 0.4% (inactive) |
| COc1ccccc1NC1=NC2(CCCCC2)N=C(N)N1 | 97.6% (active) |
| O=C1NC(=S)N/C1=C/c1ccc(-c2cc([N+](=O)[O-])ccc2Cl)o1 | 17.3% (inactive) |
| Cc1c(NS(=O)(=O)c2cc(Cl)ccc2Cl)cccc1[N+](=O)[O-] | -2.4% (inactive) |
| CCOC(=O)C1CCN(C(=O)CSCCSCC(=O)N2CCC(C(=O)OCC)CC2)CC1 | -0.9% (inactive) |
| O=C1c2oc3ccc(F)cc3c(=O)c2C(c2ccccc2)N1CC1CCCO1 (stereo unspecified) | -3.1% (inactive) |
| O=S(=O)(Nc1ccc(F)cc1)c1ccc2c(c1)Cc1cc(S(=O)(=O)Nc3ccc(F)cc3)ccc1-2 | -0.8% (inactive) |
| COc1cccc(C2NC(=O)NC(C)=C2C(=O)OCCc2ccccc2)c1OC (stereo unspecified) | -3% (inactive) |
| CCOC(=O)c1c(NC(=O)c2cccnc2)sc2c1CCC2 | -2% (inactive) |
| Cc1cc(I)c2c(c1)C1C=CCC1C(C(=O)O)N2 (stereo unspecified) | 23.8% (inactive) |
| O=C1N=c2ccccc2=C1c1sc(=O)n(-c2ccc(O)cc2)c1O | -21.2% (inactive) |
| O=C1NC(=S)N(c2ccccc2F)C(=O)/C1=C/c1ccc(Sc2ccccc2)o1 | 0.9% (inactive) |
| COc1cc(/C=C2/SC(=S)NC2=O)cc(Cl)c1OCc1ccccc1F | -0.4% (inactive) |
| CCOc1ccc(C(=O)Nc2ccc(NC(=O)c3ccccc3Cl)cc2)cc1Br | -4.2% (inactive) |
| O=C(O)CCN1C(=O)/C(=C/c2ccc(-c3ccc([N+](=O)[O-])cc3)o2)SC1=S | 1.7% (inactive) |
| Cc1ccc(-n2[nH]c(=O)c(/C=c3/c(C)c(C#N)c4nc5ccccc5n4c3=O)c2O)cc1C | 83% (active) |
| O=C(CCc1ccccc1)Oc1ccc(Cl)cc1 | 0.9% (inactive) |

| Structure (SMILES) | displacement |
| --- | --- |
| C/C(=N\NC(=O)c1cc(-c2cccc([N+](=O)[O-])c2)n[nH]1)c1ccccc1O | -0.9% (inactive) |
| O=C(O)CCCN1C(=O)/C(=C/c2cccc(Br)c2)SC1=S | 6.7% (inactive) |
| O=C(CCCC(=O)N1CCCCC1)NCc1ccco1 | -1.6% (inactive) |
| CCN(CC)C(=O)CSc1nnc(CCN)o1 | -0.4% (inactive) |
| COc1ccc(OC)c(NC(=S)NC(NC(=O)Cc2ccccc2)C(Cl)(Cl)Cl)c1 (stereo unspecified) | -6.4% (inactive) |
| COc1cccc(OCCOc2c(Cl)cc(/C=C3/SC(=S)NC3=O)cc2OC)c1 | 0.2% (inactive) |
| O=C1C(=O)N(CC2CCCO2)C(c2cccc([N+](=O)[O-])c2)/C1=C(/O)c1ccccc1 (stereo unspecified) | -4.4% (inactive) |
| Cc1cccc(C(NC(N)=O)c2ccccc2)c1 (stereo unspecified) | 0.4% (inactive) |
| Nc1cc(S(=O)(=O)O)cc2cccc(S(=O)(=O)O)c12 | 4.7% (inactive) |
| Cc1c(C(=O)N2CCc3ccccc3C2)sc2nc(-c3ccccc3)cn12 | 0.5% (inactive) |
| CC1=C(C)CC2C(=O)N(c3ccc(Br)cc3)C(=O)C2C1 (stereo unspecified) | 4.3% (inactive) |
| Cc1ccc(-c2cc(C(=O)N/N=C/c3cccc([N+](=O)[O-])c3)[nH]n2)cc1 | 78.2% (active) |
| NC1=NC(=O)/C(=C/c2ccc(-c3cc([N+](=O)[O-])ccc3Cl)o2)S1 | 75.9% (active) |
| COc1ccccc1C=C1C(=O)NC(=S)N(c2ccccc2F)C1=O | 4% (inactive) |
| COc1ccc(C2Nc3ccccc3NC3=C2C(=O)CC(c2ccc(Cl)cc2)C3)cc1 (stereo unspecified) | -0.1% (inactive) |
| Cc1ccc(-c2ccccc2)n1-c1cccc(C(=O)O)c1 | -1.8% (inactive) |
| CC(=O)NS(=O)(=O)c1ccc(NC(=O)c2ccccc2F)cc1 | 6% (inactive) |
| C=CCN1C(=O)/C(=C/c2cccc(OCc3ccccc3Cl)c2)SC1=S | 0.3% (inactive) |
| CCOC(=O)c1[nH]cnc1C(=O)Nc1ccccc1 | 0% (inactive) |
| Cc1ccc(C)n1Cc1ccc(C(=O)O)cc1 | 103% (active) and 21.6% (inactive) |
| O=C(c1coc(=O)c(Br)c1)N1CCOCC1 | 7.3% (inactive) |
| O=C(Nc1ccc2c(c1)OCCO2)c1cnc2ccccn2c1=O | 0.6% (inactive) |
| Cc1nc(=O)c(-c2ccccc2)c(C)n1-c1ccc(O)c(C(=O)O)c1 | -3.3% (inactive) |

| Structure (SMILES) | displacement |
| --- | --- |
| O=C1NC(=S)N(c2ccccc2F)C(=O)/C1=C/c1ccc(OCc2cccc(C(=O)O)c2)cc1 | 51.5% (active) |
| CC(NS(C)(=O)=O)C(c1cccs1)N1CCN(Cc2ccccc2)CC1 (stereo unspecified) | 3.1% (inactive) |
| O=C1N=c2ccccc2=C1c1s/c(=N/N=C2/C(=O)Nc3ccccc32)n(-c2ccc(O)cc2)c1O | 93.6% (active) |
| CC1CCCCN1CCNC(=O)CC1Oc2ccccc2NC1=O (stereo unspecified) | 9.4% (inactive) |
| O=C1NC(=O)N(c2ccc(Br)cc2)C(=O)/C1=C/c1ccco1 | 54% (active) |
| N#C/C(=C\c1ccc(-c2cccc(Cl)c2Cl)o1)C(=O)NCc1ccco1 | -2.5% (inactive) |
| O=C(O)c1ccc(-c2ccc(/C=C3\SC(=S)N(c4ccc([N+](=O)[O-])cc4)C3=O)o2)cc1 | 55.5% (active) |
| CC1(C)C2CCC1(C)C(NC(=O)C1CC3c4ccccc4C1c1ccccc13)C2 (stereo unspecified) | 1.1% (inactive) |
| CCOC(=O)c1[nH]cnc1C(=O)NCc1ccccc1 | 88.8% (active) |
| COc1cc(OC)cc(C(=O)N2CCN(C(=O)c3cccc(F)c3)CC2)c1 | 2.3% (inactive) |
| O=c1c2ccccc2nnn1CSc1nnc(-c2cccc(S(=O)(=O)N3CCCCC3)c2)o1 | -0.1% (inactive) |
| O=C(NCCc1ccccc1)c1cnc2sccn2c1=O | -1.6% (inactive) |
| Cc1ccc(C)n1-c1sccc1C(=O)O | 24.9% (inactive) |
| CCN1CCN(P2(=O)C=C(c3ccccc3)OC(c3ccccc3)=C2)CC1 | 1.1% (inactive) |
| CCOC(=O)c1ccc(N2N=C(C)/C(=C/C=C/c3ccco3)C2=O)cc1 | 0.7% (inactive) |
| CC1(C)OC(=O)C(=Cc2ccc(I)o2)C(=O)O1 | 97.3% (active) |
| COc1ccc(Br)cc1/C=C/C(=O)Nc1cccc(NC(=O)c2ccccc2Cl)c1 | -1% (inactive) |
| COCCOC(=O)c1ccc(NC(=O)COc2ccc(C)cc2)cc1 | 3.9% (inactive) |
| CC(C)Oc1c(I)cc(I)cc1/C=C(/C#N)c1nc2ccccc2[nH]1 | -0.1% (inactive) |
